The whole screen tested about 5,500 compounds, of which about 2,000 (36%) were called active. Roughly 18% stayed inconclusive and do not appear here. Rule as the data show it: active = normalized growth mostly below about 0.91 (no sharp cut-off); inconclusive = no clear call, values can overlap the other calls; inactive = mostly above about 0.92. The list shows a part of the results.
Assay: chemical genetic growth profiling, strain panel (AID 1159580);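 also: tested at 20 µM; growth read once vehicle control cultures reached saturation at 30 °C; 1 = growth at the plate median or of vehicle wells; lower values mean less growth of the strain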
Conditions: S. cerevisiae deletion strains, growth OD

Measured: normalized growth

CC(=O)O[C@H]1CCC2(C)C3=C(CCC2C1(C)C)[C@]1(C)CCC(C(C)CCC=C(C)C)[C@@]1(C)CC3 (stereo not given in full)
inactive: locus YAL021C, strain ccr4, active compounds read low 1.05 | locus YAL026C, strain drs2, active compounds read low 0.971 | locus YAL030W, strain snc1, active compounds read low 0.996 | locus YBL061C, strain skt5, active compounds read low 0.99 | locus YBR009C, strain hhf1, active compounds read low 0.998 | locus YBR023C, strain chs3, active compounds read low 0.984 | locus YBR171W, strain sec66, active compounds read low 0.994 | locus YBR231C, strain swc5, active compounds read low 0.961 | locus YBR279W, strain paf1, active compounds read low 0.996 | locus YCL011C, strain gbp2, active compounds read low 1.01 | locus YCL016C, strain dcc1, active compounds read low 1.01 | locus YCL061C, strain MRC1, active compounds read low 0.995 | locus YCL069W, strain vba3, active compounds read low 0.999 | locus YCR088W, strain abp1, active compounds read low 1 | locus YDL005C, strain med2, active compounds read low 0.983 | locus YDL040C, strain nat1, active compounds read low 0.991 | locus YDR001C, strain nth1, active compounds read low 1.01 | locus YDR069C, strain doa4, active compounds read low 0.966 | locus YDR137W, strain rgp1, active compounds read low 0.957 | locus YDR159W, strain sac3, active compounds read low 0.965 | locus YDR195W, strain ref2 0.958 | locus YDR297W, strain sur2, active compounds read low 0.993 | locus YDR334W, strain swr1, active compounds read low 1 | locus YDR335W, strain msn5, active compounds read low 1.01 | locus YDR392W, strain spt3, active compounds read low 0.979 | locus YEL003W, strain gim4, active compounds read low 0.969 | locus YEL037C, strain rad23, active compounds read low 0.999 | locus YEL061C, strain CIN8 (second series), active compounds read low 1.01 | locus YER015W, strain faa2, active compounds read low 0.996 | locus YER016W, strain bim1, active compounds read low 0.995 | locus YER111C, strain swi4, active compounds read low 0.986 | locus YER155C, strain BEM2 (second series), active compounds read low 1.02 | locus YFR010W, strain ubp6, active compounds read low 0.97 | locus YGL167C, strain pmr1, active compounds read low 0.99 | locus YGL173C, strain kem1, active compounds read low 0.971 | locus YGL227W, strain vid30, active compounds read low 0.996 | locus YGL240W, strain doc1, active compounds read low 0.988 | locus YGL253W, strain hxk2, active compounds read low 0.933 | locus YHR013C, strain ard1, active compounds read low 1.02 | locus YHR027C, strain rpn1, active compounds read low 0.993 | locus YHR030C, strain SLT2, active compounds read low 0.968 | locus YHR079C, strain IRE1, active compounds read low 0.994 | locus YHR142W, strain chs7, active compounds read low 0.994 | locus YJL092W, strain hpr5, active compounds read low 0.996 | locus YJL095W, strain BCK1 (second series), active compounds read low 0.999 | locus YJL095W, strain BCK1, active compounds read low 0.956 | locus YJL115W, strain asf1, active compounds read low 0.987 | locus YJL129C, strain trk1, active compounds read low 0.977 | locus YJL154C, strain vps35, active compounds read low 0.999 | locus YJL164C, strain tpk1, active compounds read low 1.03 | locus YJL166W, strain qcr8, active compounds read low 0.98 | locus YJL187C, strain SWE1, active compounds read low 0.997 | locus YJR066W, strain TOR1, active compounds read low 0.937 | locus YKL160W, strain elf1, active compounds read low 1.03 | locus YKR026C, strain gcn3, active compounds read low 0.992 | locus YKR091W, strain srl3, active compounds read low 1 | locus YLL001W, strain dnm1, active compounds read low 0.958 | locus YLL026W, active compounds read low 1 | locus YLL041C, strain sdh2, active compounds read low 1 | locus YLR027C, strain aat2, active compounds read low 1 | locus YLR113W, strain HOG1, active compounds read low 0.957 | locus YLR221C, strain rsa3, active compounds read low 0.98 | locus YLR258W, strain gsy2, active compounds read low 0.999 | locus YLR262C, strain YPT6 (second series), active compounds read low 0.951 | locus YLR320W, strain mms22, active compounds read low 0.995 | locus YLR342W, strain FKS1, active compounds read low 1 | locus YLR357W, strain rsc2, active compounds read low 0.996 | locus YLR370C, strain arc18, active compounds read low 0.988 | locus YLR384C, strain iki3, active compounds read low 0.968 | locus YML120C, strain ndi1, active compounds read low 1.01 | locus YMR058W, strain fet3, active compounds read low 0.975 | locus YMR125W, strain sto1, active compounds read low 1.02 | locus YMR129W, active compounds read low 1 | locus YMR205C, strain PFK2, active compounds read low 1.03 | locus YMR231W, strain pep5, active compounds read low 0.983 | locus YNL071W, strain lat1, active compounds read low 1.04 | locus YNL183C, strain NPR1, active compounds read low 0.896 | locus YNL209W, strain ssb2, active compounds read low 1.01 | locus YNL248C, strain rpa49, active compounds read low 0.97 | locus YNL322C, strain KRE1 (second series), active compounds read low 0.978 | locus YNR049C, strain mso1, active compounds read low 0.988 | locus YOR001W, strain rrp6, active compounds read low 0.923 | locus YOR070C, strain gyp1, active compounds read low 1 | locus YOR080W, strain dia2, active compounds read low 0.969 | locus YOR083W, strain WHI5, active compounds read low 1.02 | locus YOR106W, strain vam3, active compounds read low 1.02 | locus YOR231W, strain MKK1, active compounds read low 0.969 | locus YOR265W, strain rbl2, active compounds read low 1.01 | locus YOR270C, strain vph1, active compounds read low 0.814 | locus YOR290C, strain snf2, active compounds read low 1.02 | locus YPL051W, strain arl3, active compounds read low 0.989 | locus YPL078C, strain atp4, active compounds read low 1.04 | locus YPL106C, strain sse1, active compounds read low 1.09 | locus YPL240C, strain hsp82, active compounds read low 0.994 | locus YPL256C, strain CLN2, active compounds read low 0.979

— PubChem BioAssay AID1159580 (chemical genetic matrix, 2015)
